High-throughput results: PubChem, National Center for Advancing Translational Sciences (NCATS)
The list is not random: actives were taken first. Their share in the collection is about 3.1%.
EPAC1 agonist = human EPAC1 agonism, validation; EPAC1 Rap1b BODIPY-GDP exchange, fluorescence; Potency, µM, for inactives: max response, positive = active, actives largely listed as activators; 16,000 tested, 1% active; also: nearly all actives have a fitted effect of over 70% in size
EPAC2 ant val = human EPAC2 antagonism, validation. AID 1645886. Q8WZA2. EPAC2 Rap1B BODIPY-GDP exchange, fluorescence. Potency, µM (highest dose often 112 µM), without a hit: at the highest dose activity, negative = inhibition, usual class: inhibitors. 16,000 tested, 1.7% active;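 also: 100% = activation by cAMP agonist control; nearly all actives have a fitted effect of over 40% in size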
Target sequence (Q8WZA2 whole entry, looked up): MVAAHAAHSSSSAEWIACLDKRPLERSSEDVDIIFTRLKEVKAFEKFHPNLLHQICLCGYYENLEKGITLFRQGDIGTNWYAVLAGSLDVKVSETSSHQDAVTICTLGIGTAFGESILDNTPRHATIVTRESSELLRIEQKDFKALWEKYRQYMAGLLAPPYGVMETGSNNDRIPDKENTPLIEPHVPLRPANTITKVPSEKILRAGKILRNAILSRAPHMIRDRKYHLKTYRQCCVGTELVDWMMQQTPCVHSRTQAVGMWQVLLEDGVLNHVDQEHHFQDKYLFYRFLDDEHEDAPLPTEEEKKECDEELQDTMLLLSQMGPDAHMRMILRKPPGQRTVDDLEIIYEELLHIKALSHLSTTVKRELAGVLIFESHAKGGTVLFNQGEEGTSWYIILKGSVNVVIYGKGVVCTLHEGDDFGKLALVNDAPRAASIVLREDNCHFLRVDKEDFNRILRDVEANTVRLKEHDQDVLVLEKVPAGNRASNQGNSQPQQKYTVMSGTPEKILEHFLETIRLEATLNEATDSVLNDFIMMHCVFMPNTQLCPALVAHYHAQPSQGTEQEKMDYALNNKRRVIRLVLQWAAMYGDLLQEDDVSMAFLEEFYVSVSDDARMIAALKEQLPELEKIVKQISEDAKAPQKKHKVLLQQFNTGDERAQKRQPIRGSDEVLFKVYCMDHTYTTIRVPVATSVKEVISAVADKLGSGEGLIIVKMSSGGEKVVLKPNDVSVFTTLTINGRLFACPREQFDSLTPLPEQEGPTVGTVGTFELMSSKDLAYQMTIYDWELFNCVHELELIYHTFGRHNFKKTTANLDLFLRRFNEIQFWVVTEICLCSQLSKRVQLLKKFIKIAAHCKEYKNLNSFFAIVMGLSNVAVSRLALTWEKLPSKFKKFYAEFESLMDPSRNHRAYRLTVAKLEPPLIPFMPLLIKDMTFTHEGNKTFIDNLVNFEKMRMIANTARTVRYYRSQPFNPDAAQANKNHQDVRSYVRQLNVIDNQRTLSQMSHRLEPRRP
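Fluorescent exchange read-out: 100 nM EPAC2 with 250 nM RAP1B–BODIPY-GDP and 50 uM GDP; BODIPY-GDP release lowers fluorescence. Read at 480/540 nm every 5 min for 30 min at room temperature; normalized to 6.5 mM cAMP.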
An asterisk follows results filed as active; i = inactive; ? = inconclusive; ! = a repeat was not active; [ ] = another dose, or the depositor's remark. Calls follow the shape of the dose curve; as a rule, active = well fitted curve in the direction sought with a large enough effect; inconclusive = small, poorly fitted or top-dose-only effect, or another doubt; inactive = no such curve, though single readings can be large; an effect the other way counts as inactive or inconclusive. Unless noted, % is scaled to controls: 0 for no effect and ±100 for the full control effect; potency is read from the fitted curve at half-maximal effect.

SMILES	EPAC1 agonist	EPAC2 ant val
COc1cccc(Cn2c(=O)c(-c3ccc(Cl)cc3)nc3cnc(N4CCNCC4)nc32)c1	?	50µM*
COc1ccccc1C(=O)N[C@@H]1c2ccccc2C2(CCN(Cc3ccc(C)o3)CC2)[C@H]1O	21%	-31%
Cc1cc(-c2ccc(N=Nc3ccc4c(S(=O)(=O)O)cc(S(=O)(=O)O)c(N)c4c3O)c(C)c2)ccc1N=Nc1ccc2c(S(=O)(=O)O)cc(S(=O)(=O)O)c(N)c2c1O	-10%	32µM*!
O=C(O)CC1CC(c2ccccc2)=NO1 (stereo not drawn)	6%	-16%
COC(=O)C1CCN(Cc2ccc3c(c2)CN(C(=O)c2ncc(C)[nH]2)CCO3)CC1	-8%	-8%
COc1cccc(-c2cncnc2NCc2ccc(OC)cc2OC)c1	8%	45µM*
O=C1OC(c2ccc(O)cc2)(c2ccc(O)cc2)c2ccccc21	?	35µM*!
CC(C)Cc1ccc(CC(=O)O)cc1	-25%	-7%
CC1(C)C2CC[C@@]1(C)C(=O)C2	?	-13%
c1ccc(-c2onc(-c3ccco3)c2-c2ccc3[nH]ccc3c2)cc1	112µM*	?
Oc1ccc(Cl)cc1Sc1cc(Cl)ccc1O	-30%	50µM*
COc1cccc(-c2nc(NCc3ccccc3OC)c3ccccc3n2)c1	?	-23%
O=C(c1ccncc1)N1CCC2(CC1)CCN(c1ccc(-c3ccccc3)cc1)CC2	-64%	-19%
CN1C(=O)CCC1c1cccnc1 (stereo not drawn)	6%	-18%
Cc1cccc2c(N3CCCC3)nc(CNS(=O)(=O)c3ccccc3F)nc12	5%	-20%
CC(=O)NC(CC(=O)O)C(=O)O (stereo not drawn)	-4%	-1%
O=C(Nc1ccccc1)[C@@H]1CC=C[C@@H]2CCN(Cc3ccccc3)C(=O)[C@@H]21	-24%	-8%
NC(=O)C(c1ccccc1)(c1ccccc1)[C@@H]1CCN(CCc2ccc3c(c2)CCO3)C1	-12%	24%
COc1ccccc1C1OC(=O)CC1C(=O)OC[C@@H]1CCCN2CCCCC12 (stereo partly drawn)	1%	20%
CC(=O)N[C@@H](CSC/C=C(\C)CC/C=C(\C)CC/C=C(\C)CCC=C(C)C)C(=O)O	-2%	89µM*!
COc1ccc(CNc2ccnc(-c3ccc4c(c3)OCO4)n2)c(OC)c1	15%	-24%
C#C[C@]1(O)CC[C@H]2[C@@H]3CCc4cc(O)ccc4[C@H]3CC[C@@]21C	-37%	-20%
COCCn1c(=O)c(-c2cccc(C#N)c2)nc2cnc(Oc3ccccc3)nc21	?	-20%
O=C(C[n+]1cccc2cc(Cl)ccc21)c1ccc(I)cc1	7%	-10%
O=c1c(O)cc(C2Oc3cc(O)cc(O)c3CC2O)cc2c(C3Oc4cc(O)cc(O)c4CC3O)cc(O)c(O)c12 (stereo not drawn)	-33%	20µM*
SMILES	EPAC1 agonist	EPAC2 ant val
O=c1oc2c(O)c(O)cc3c(=O)oc4c(O)c(O)cc1c4c23	79µM*!	i
CC(=O)N1CCC2(CCCN(c3ccc(-c4ccccc4)cc3)C2)CC1	100µM*	?
O=c1c(O)c(-c2ccccc2)oc2cc(O)cc(O)c12	6%	?
Cc1cc(N(C)C)cc(C)c1/C=C/c1ccnc2ccccc12	100µM*	-23%
COc1ccccc1-c1ccnc(-n2ncc(C(=O)N3CCCCC3c3cccnc3)c2C)n1 (stereo not drawn)	0%	-5%
COc1cc(-c2ccc(N=Nc3ccc4c(S(=O)(=O)O)cc(S(=O)(=O)O)c(N)c4c3O)c(OC)c2)ccc1N=Nc1ccc2c(S(=O)(=O)O)cc(S(=O)(=O)O)c(N)c2c1O	5%	28µM*!
COc1ccc(-n2c(=O)c(C)nc3cnc(OC)nc32)cc1	-32%	2%
O=C1CCN(Cc2ccccc2)CCN1[C@H](COc1ccccc1)Cc1ccccc1	-7%	79µM*
CN(C)c1ncc2nc(-c3cccs3)c(=O)n(C3CC3)c2n1	100µM*	63%
CCOC(=O)Oc1c(OC)cc(C(=O)O[C@@H]2C[C@@H]3CN4CCc5c([nH]c6cc(OC)ccc56)[C@H]4C[C@@H]3[C@H](C(=O)OC)[C@H]2OC)cc1OC	32µM*!	-17%[29.6 µM]
O=c1c(-c2cccc(F)c2)nc2cncnc2n1Cc1ccccc1Cl	?	28%
Cc1cc(N(C)C)c(C)cc1/C=C/c1ccnc2ccccc12	112µM*	251%
CC(=O)OC1CCC2(C)C(CCC3(C)C2C(=O)C=C2C4CC(C)(C(=O)OCCN5CCCCC5)CCC4(C)CCC23C)C1(C)C (stereo not drawn)	-11%	-12%
Cc1[nH]c2ccccc2c1/C=C/c1ccnc2ccccc12	?	-5%
O=c1c(-c2cc(F)cc(F)c2)nc2cnc(N3CCOCC3)nc2n1Cc1cccs1	-30%	-2%
CN1CCN(c2ncc3nc(-c4cccs4)c(=O)n(CCc4ccccc4)c3n2)CC1	112µM*	46%
Oc1cc(-c2nc3ccccc3s2)cc2c1OCCN(Cc1cccn1-c1ccc(Cl)cn1)C2	4%	-11%
CC[C@]1(c2ncc[nH]2)Cc2ccccc2O1	6%	16µM*
COc1cccc(Nc2ncc3nc(-c4ccc(Cl)cc4)c(=O)n(CCC#N)c3n2)c1	-195%	?
CC(=O)OC1c2c(ccc3ccc(=O)oc23)OC(C)(C)C1OC(=O)CC(C)C (stereo not drawn)	-113%	40µM*
COC(=O)[C@H]1[C@H]2C[C@@H]3c4[nH]c5cc(OC)ccc5c4CCN3C[C@H]2C[C@@H](OC(=O)COc2ccc(OC)cc2)[C@@H]1OC	1%	-2%
COCc1ccc(CN2Cc3ccccc3OC(c3ccccc3OC)C2)o1 (stereo not drawn)	10%	?
CN(C)C(=O)c1ccc(/C=C/c2ccnc3ccccc23)cc1	?	20%
O=C(/C=C/c1ccc(O)cc1)c1ccc(O)cc1O	-4%	?
Cn1c(-c2ccncc2)nc2cc(C(=O)N[C@H]3CCCCNC3=O)cc(NC(=O)C3CCC3)c21	-9%	-1%
SMILES	EPAC1 agonist	EPAC2 ant val
COC(=O)N1CCC2(CCCN(Cc3cc(C(F)(F)F)cc(C(F)(F)F)c3)C2)CC1	-28%	-25%
NCCc1ccc(O)c(O)c1	?	-10%
COc1cccc(Nc2ncc3nc(-c4ccc(F)cc4)c(=O)n(C)c3n2)c1	-72%	-5%
CCO[C@H]1[C@H](NC(=O)c2cccnc2)c2ccccc2C12CCN(C(=O)c1ccoc1)CC2	-7%	0%
CC(C)(CO)Cc1cc(C(C)(C)C)c(O)c(C(C)(C)C)c1	4%	56µM*!
c1ccc(-c2csc(-c3nc4ccccc4[nH]3)n2)cc1	?	-15%
CCC(=O)OC1CCC2C3CCc4cc(O)ccc4C3CC[C@]12C (stereo partly drawn)	5%	40µM*
CCc1nc2cc(C(=O)NC3CCS(=O)(=O)C3)cc(NC(=O)c3ccccc3OC)c2n1C (stereo not drawn)	-12%	-1%
O=c1c(O)c(-c2cc(O)c(O)c(O)c2)oc2cc(O)cc(O)c12	-6%	35µM*!
Cn1cnc2c(NC3CCCC3)ncnc21	-8%	-1%
COc1ccc(C(Cl)=C(c2ccc(OC)cc2)c2ccc(OC)cc2)cc1	?	3.2µM*!
COC(=O)C1CCCCN1Cc1nc(N2CCCN(C(C)=O)CC2)c2ccccc2n1 (stereo not drawn)	-4%	-1%
